Test results: PubChem BioAssay (Tox21)
Results filed as inconclusive are left out. The source made the active and inactive calls. Unless noted, calls come from the whole dose curve; as a rule, active = well fitted curve in the direction sought with a large enough effect in the repeat runs; inconclusive = weak or mixed curves; inactive = no such curve, though single readings can be large; an effect the other way counts as inactive or inconclusive.

Experiments:
[1] = biological target: Progesterone receptor (Homo sapiens) (UniProt P06401); assay: qHTS assay to identify small molecule antagonists of the progesterone receptor (PR) signaling pathway (AID 1346795; active = well fitted inhibition curve with a large enough effect in the signal ratio in the repeat runs, not every such curve was filed as active; the % refers to the signal ratio)
Chain of Progesterone receptor (Homo sapiens) (P06401 whole entry, looked up): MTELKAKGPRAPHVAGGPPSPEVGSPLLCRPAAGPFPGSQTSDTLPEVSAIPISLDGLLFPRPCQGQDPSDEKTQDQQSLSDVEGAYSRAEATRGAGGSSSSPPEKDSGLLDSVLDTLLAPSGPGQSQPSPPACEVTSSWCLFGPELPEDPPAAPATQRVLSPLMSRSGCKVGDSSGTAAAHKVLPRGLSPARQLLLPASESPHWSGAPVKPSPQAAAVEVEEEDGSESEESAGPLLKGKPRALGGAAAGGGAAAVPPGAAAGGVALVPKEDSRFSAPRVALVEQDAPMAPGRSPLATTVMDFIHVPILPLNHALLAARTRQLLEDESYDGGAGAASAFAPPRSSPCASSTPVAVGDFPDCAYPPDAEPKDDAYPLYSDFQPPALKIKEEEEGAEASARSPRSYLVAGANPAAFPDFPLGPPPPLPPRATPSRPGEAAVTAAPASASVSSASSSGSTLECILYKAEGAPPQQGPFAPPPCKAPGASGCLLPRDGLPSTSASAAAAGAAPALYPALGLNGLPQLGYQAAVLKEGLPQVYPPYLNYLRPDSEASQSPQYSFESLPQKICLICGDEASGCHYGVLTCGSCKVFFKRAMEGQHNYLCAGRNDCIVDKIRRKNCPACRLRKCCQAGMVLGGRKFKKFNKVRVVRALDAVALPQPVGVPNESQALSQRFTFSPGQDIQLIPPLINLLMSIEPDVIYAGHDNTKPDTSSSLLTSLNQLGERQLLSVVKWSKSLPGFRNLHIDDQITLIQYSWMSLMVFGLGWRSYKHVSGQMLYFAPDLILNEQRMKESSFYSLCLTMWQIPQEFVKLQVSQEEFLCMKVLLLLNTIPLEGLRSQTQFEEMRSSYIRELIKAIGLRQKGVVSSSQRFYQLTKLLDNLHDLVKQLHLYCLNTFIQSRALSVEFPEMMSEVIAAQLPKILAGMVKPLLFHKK
Procedure, shortened: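 After 6 hr plating at 37C in 2% stripped-serum medium, PR-UAS-bla HEK293T cells got compounds, then 1 nM R5020. Sixteen hours later, LiveBLAzer substrate was applied for 2 hr at room temperature and fluorescence was recorded.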

[2] = qHTS assay to identify small molecule antagonists of the progesterone receptor (PR) signaling pathway - cell viability counter screen (AID 1346798); note: series mostly up to about 92 µM; nearly all actives have a fitted effect of over 50% in size
Procedure, shortened: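 Viability was determined by ATP-based luminescence (CellTiter-Glo) in PR-UAS-bla HEK293T cells cultured in 2% charcoal-stripped serum and incubated 16 hr with compounds under R5020 stimulation.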

[3] = qHTS assay to identify small molecule agonists of the progesterone receptor (PR) signaling pathway - cell viability counter screen (AID 1346799; calls by dose curve; note: nearly all actives have a fitted effect of over 45% in size)
Procedure, shortened: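 Viability was scored by ATP luminescence (CellTiter-Glo, 30 min, room temperature) in the same wells used for the reporter readout, after 16 hr compound exposure of PR-UAS-bla HEK293T cells.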

[4] = qHTS assay to identify small molecule antagonists of the TGF-beta/Smad signaling pathway - cell viability counter screen (AID 1346824); note: nearly all actives have a fitted effect of over 50% in size
Procedure, shortened: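 Cytotoxicity counter-screen run in the same wells as the beta-lactamase Smad reporter read: CellTiter-Glo luminescence after 30 min at room temperature. HEK 293T SBE-bla cells had 5 hr compound exposure at 37 C with TGF-beta1 (0.25 ng/mL stock).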

[5] = qHTS assay to identify small molecule agonists of the TGF-beta/Smad signaling pathway - cell viability counter screen (AID 1346829); note: top concentration of the series differs between compounds; nearly all actives have a fitted effect of over 45% in size
Procedure, shortened: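 Same-well cytotoxicity: CellTiter-Glo added after the 2 hr room-temperature beta-lactamase substrate step, luminescence measured 30 min later; cells had 5 hr of compound at 37 C.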

[6] = qHTS assay to identify small molecule agonists of the TGF-beta/Smad signaling pathway (AID 1346859; active = well fitted activation curve with a large enough effect in the signal ratio in the repeat runs, not every such curve was filed as active; the % refers to the signal ratio; note: series mostly up to about 77 µM)
Procedure, shortened: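 Dual-wavelength fluorescence (460/530 nm emission) quantified beta-lactamase expression under the Smad binding element in HEK 293T cells following 5 hr compound treatment at 37 C.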

[7] = biological target: Thyrotropin-releasing hormone receptor (Homo sapiens) (UniProt P34981); assay: qHTS assay to identify small molecule antagonists of the thyrotropin-releasing hormone receptor (TRHR) signaling pathway (AID 1346877; active = well fitted inhibition curve with a large enough effect in the repeat runs, not every such curve was filed as active; note: series mostly up to about 51 µM)
Chain of Thyrotropin-releasing hormone receptor (Homo sapiens) (P34981 whole entry, looked up): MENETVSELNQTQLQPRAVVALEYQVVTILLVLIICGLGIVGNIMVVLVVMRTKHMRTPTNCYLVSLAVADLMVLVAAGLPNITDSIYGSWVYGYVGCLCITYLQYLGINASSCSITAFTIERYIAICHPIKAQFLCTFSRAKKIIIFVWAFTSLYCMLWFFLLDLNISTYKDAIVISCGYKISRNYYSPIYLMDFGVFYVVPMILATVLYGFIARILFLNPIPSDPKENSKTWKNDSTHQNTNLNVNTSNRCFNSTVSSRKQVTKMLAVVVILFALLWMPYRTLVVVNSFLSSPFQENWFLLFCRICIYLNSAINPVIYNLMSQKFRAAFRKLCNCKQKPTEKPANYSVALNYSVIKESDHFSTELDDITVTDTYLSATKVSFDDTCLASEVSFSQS
Procedure, shortened: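 Antagonist mode: after a 5 min room-temperature compound exposure, cells were stimulated with 1 nM (final) TRH. Dye-loaded TRHR-HEK293 cells were used, and calcium-dependent fluorescence was followed for 3 min, with 15-point titrations run in triplicate.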

[8] = biological target: Thyrotropin-releasing hormone receptor (Homo sapiens) (UniProt P34981); assay: qHTS assay to identify small molecule agonists of the thyrotropin-releasing hormone receptor (TRHR) signaling pathway (AID 1346891; calls by dose curve;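 note: HEK293 cells expressing TRHR with calcium dye readout; series mostly up to about 58 µM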)
Procedure, shortened: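 Kinetic fluorescence (3 min, 1 s intervals) reported intracellular calcium after compound transfer onto TRHR-Hek293 cells pre-loaded with dye for 2 h at 37 °C.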

[9] = Caspase-3/7 induction in HepG2 cells by small molecules, qHTS assay (AID 1346978); note: nearly all actives have a fitted effect of over 15% in size; note: potency is the fitted concentration of half-maximal effect
Procedure, shortened: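 Caspase-3/7 induction was measured by Caspase-Glo 3/7 luminescence (30 min, room temperature) after a 17 hr compound exposure of wild-type HepG2 cells seeded at 2,000 per well and pre-incubated 5 hr.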

[10] = Human pregnane X receptor (PXR) small molecule agonists, qHTS cell viability counter screen (AID 1346977); note: nearly all actives have a fitted effect of over 50% in size
Procedure, shortened: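 HepG2 cells stably carrying the PXR-Luc reporter are cultured with 5% charcoal-stripped FBS and treated with compounds for 24hr. CellTiter-Fluor is added at 23hr and fluorescence is read after 1hr.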
% is set by controls: 0 for no effect and ±100 for the full control effect.

OC[C@H](Cc1cccc(O)c1)[C@H](CO)Cc1cccc(O)c1
inactive: Potency [1] | Potency [2] | Potency [3] | outcome [4] | outcome [5] | outcome [6] | outcome [7] | outcome [8] | Potency [9]

NCCS
inactive: Potency [1] | Potency [2] | Potency [3] | outcome [4] | outcome [5] | outcome [6] | outcome [7] | outcome [8] | Potency [10]

O=C1c2ccccc2C(=O)N1CCl
inactive: Potency [1] | Potency [2] | Potency [3] | outcome [4] | outcome [5] | outcome [6] | outcome [7] | outcome [8] | Potency [10] | Potency [9]

C[C@@H](Oc1ccc(CNC(=O)c2cccnc2Oc2ccc3c(c2)OCO3)c(F)c1)C(=O)O
inactive: Potency [1] | Potency [2] | Potency [3] | outcome [4] | outcome [5] | outcome [6] | outcome [7] | outcome [8] | Potency [10] | Potency [9]

CCO[Si](CCCS)(OCC)OCC
inactive: Potency [1] | Potency [2] | Potency [3] | outcome [4] | outcome [5] | outcome [6] | outcome [7] | outcome [8] | Potency [10] | Potency [9]

CC(C)CC(=O)O
inactive: Potency [1] | Potency [2] | Potency [3] | outcome [4] | outcome [5] | outcome [6] | outcome [7] | outcome [8] | Potency [10] | Potency [9]

COC(=O)CCc1ccc(OCC(O)CNC(C)C)cc1 (configuration not stated)
inactive: Potency [1] | Potency [2] | Potency [3] | outcome [4] | outcome [5] | outcome [6] | outcome [7] | outcome [8] | Potency [10] | Potency [9]

CCC(CC)CO
inactive: Potency [1] | Potency [2] | Potency [3] | outcome [4] | outcome [5] | outcome [6] | outcome [7] | outcome [8] | Potency [10] | Potency [9]

COCCc1ccc(OCC2CO2)cc1 (configuration not stated)
inactive: Potency [1] | Potency [2] | Potency [3] | outcome [4] | outcome [5] | outcome [6] | outcome [7] | Potency [10]

COc1ccc(Br)c(C)c1
inactive: Potency [1] | Potency [2] | Potency [3] | outcome [4] | outcome [5] | outcome [6] | outcome [7] | outcome [8] | Potency [10] | Potency [9]

CCCCCCCCOS(=O)(=O)O
inactive: Potency [1] | Potency [2] | Potency [3] | outcome [4] | outcome [5] | outcome [6] | outcome [7] | outcome [8] | Potency [10]

Cc1ccccc1C(=O)Nc1ccc(C(=O)N2CCCC(N(C)C)c3ccccc32)cc1 (configuration not stated)
inactive: Potency [1] | Potency [2] | Potency [3] | outcome [4] | outcome [5] | outcome [6] | outcome [7] | outcome [8]
active: Potency [9] 3.76 µM

CCOc1cc(NC(C)=O)ccc1C(=O)OC
inactive: Potency [1] | Potency [2] | Potency [3] | outcome [4] | outcome [5] | outcome [6] | outcome [7] | outcome [8] | Potency [10]

CN(C)CCOCCO
inactive: Potency [1] | Potency [2] | Potency [3] | outcome [4] | outcome [5] | outcome [6] | outcome [7] | outcome [8] | Potency [10] | Potency [9]

O=C(CS(=O)Cc1ccco1)NC/C=C\COc1cc(CN2CCCCC2)ccn1 (configuration not stated)
inactive: Potency [1] | Potency [2] | Potency [3] | outcome [4] | outcome [5] | outcome [6] | outcome [7] | outcome [8] | Potency [10] | Potency [9]

Nc1cccc(O)c1
inactive: Potency [1] | Potency [2] | Potency [3] | outcome [4] | outcome [5] | outcome [6] | outcome [7] | Potency [10] | Potency [9]

CCCCCCN
inactive: Potency [1] | Potency [2] | Potency [3] | outcome [4] | outcome [5] | outcome [7] | outcome [8] | Potency [10] | Potency [9]

CC(C)(C)NC(N)=O
inactive: Potency [1] | Potency [2] | Potency [3] | outcome [4] | outcome [5] | outcome [6] | outcome [7] | Potency [10] | Potency [9]

CCCOC(=O)C(C)O (configuration not stated)
inactive: Potency [1] | Potency [2] | Potency [3] | outcome [4] | outcome [5] | outcome [6] | outcome [7] | Potency [10] | Potency [9]

CCCN1C[C@H](CSC)C[C@@H]2c3cccc4[nH]cc(c34)C[C@H]21
inactive: Potency [1] | Potency [2] | Potency [3] | outcome [4] | outcome [5] | outcome [7] | outcome [8] | Potency [10] | Potency [9]

Oc1cn2c(n1)Nc1ccc(Cl)c(Cl)c1C2
inactive: activity change, negative = inhibition [1] 2.35% [at 18.9 µM] | activity change, negative = cytotoxicity [2] 6.36% [at 18.9 µM] | activity change, negative = cytotoxicity [3] 10.9% [at 19 µM] | viability change, negative = cytotoxic [4] 8.57% [at 15.8 µM] | activity change, negative = cytotoxicity [5] -0.153% [at 15.8 µM] | activation [6] -0.288% [at 15.8 µM] | activity change, negative = cytotoxicity [10] -3.42% [at 19 µM] | caspase activation [9] 0.135% [at 19 µM]

CC(=C(CCOC(=O)C(C)C)SSC(CCOC(=O)C(C)C)=C(C)N(C=O)Cc1cnc(C)nc1N)N(C=O)Cc1cnc(C)nc1N
inactive: Potency [1] | Potency [2] | Potency [3] | outcome [4] | outcome [5] | outcome [7] | outcome [8] | Potency [10] | Potency [9]

Nc1nnc(-c2cccc(Cl)c2Cl)c(N)n1
inactive: Potency [1] | Potency [2] | Potency [3] | outcome [4] | outcome [5] | outcome [7] | outcome [8] | Potency [10] | Potency [9]

Cc1nc2n(c(=O)c1CCN1CCC(c3noc4cc(F)ccc34)CC1)CCC[C@H]2O
inactive: activity change, negative = inhibition [1] 1.27% [at 18.9 µM] | activity change, negative = cytotoxicity [2] -12.9% [at 18.9 µM] | activity change, negative = cytotoxicity [3] -13.8% [at 19 µM] | viability change, negative = cytotoxic [4] 1.49% [at 15.8 µM] | activity change, negative = cytotoxicity [5] -1.25% [at 15.8 µM] | activation [6] 0.469% [at 15.8 µM] | activity, negative = inhibition [7] -5.29% [at 10.5 µM] | activity change, negative = cytotoxicity [10] -2.46% [at 19 µM]
